Results on eight compounds are retold here after PubChem BioAssay (NCI).

Common to all, as to test: NCI-60 one-dose screen, 48 h (100 = growth as untreated, 0 = no growth, -100 = all killed)
What all share (conditions): 10 µM unless noted

The test system of experiment [1] is NCI-H23 lung.
The test system of experiment [2] is NCI-H226 lung.
The test system of experiment [3] is NCI-H322M lung.
The subject of experiment [4] is HOP-62 NSCLC.
The subject of experiment [5] is NCI-H460 lung.
The test system of experiment [6] is HOP-92 NSCLC.
Experiment [7] deals with NCI-H522 lung.
The test system of experiment [8] is A549/ATCC NSCLC.
In experiment [9] the test system is 786-0 renal.
Experiment [10] deals with COLO 205 colon.
Experiment [11] relates to DU-145 prostate.
In experiment [12] the test system is MALME-3M melanoma.
The test system of experiment [13] is MDA-MB-231 breast.
The test system of experiment [14] is RXF 393 renal.
Experiment [15] concerns SF-268 CNS.
Experiment [16] deals with SF-295 CNS.
In experiment [17] the test system is SF-539 CNS.
In experiment [18] the test system is UACC-257 melanoma.
For experiment [19], the system named is M14 melanoma.

About 83,000 compounds went through this panel and 20% of them were active in at least one assay; those are over-represented in the sample as a whole.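 Note: values are percent growth. 100 is the growth of untreated cells, values between 100 and 0 indicate rising inhibition; between -100 and 0 indicates cell death.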 Unmarked numbers belong to inactive results. Calls of active or inactive are those of the source. The calls were made as follows: active = growth percent below 10; inactive = the rest.

Take `Cc1cc(C)n(-c2ccc3nnc(-c4ccccc4)n3n2)n1`: the growth in experiment [1] was 94.1%; in experiment [2] it was 105%; in experiment [3] it was 110%; in experiment [4], 122%; in experiment [5] it was 104%; in experiment [6], 85.2%. The growth in experiment [7] was 74.7%; in [8], 99.6%; in experiment [9], 93.9%; in experiment [10], 115%; in experiment [11], 92.2%; in experiment [12], 108%. The growth in [13] is 117%; in experiment [14], 90.6%; in experiment [15], 89.6%; in experiment [16] it was 103%; in experiment [17] it was 102%; in [18], 135%. For the same compound, the growth in [19] is 129%.
Turning to `CN1CCN(c2ccc3c(c2)nc(NNC(=O)c2ncccn2)c2cccn23)CC1`, the growth was 4.51% (active) in [1]; -22.8% (active) in experiment [2]; -7.59% (active) in experiment [3]; -19.7% (active) in experiment [4]; 3.42% (active) in experiment [5]; -14.8% (active) in [6]. Further, the growth in [7] was -7.36% (active); in [8], 12.5%; in experiment [9], -96.8% (active); in experiment [10], -85.7% (active); in [11], 1.57% (active); in experiment [12], -41.8% (active). Besides, the growth is -45.8% (active) in experiment [13]; -53.6% (active) in experiment [14]; -15.7% (active) in experiment [15]; -90% (active) in [16]; -83% (active) in experiment [17]; 17.8% in experiment [18]. The growth in experiment [19] was -53.5% (active).
Turning to `COc1ccccc1/C=C/C(=O)c1ccc(OC)c(S(N)(=O)=O)c1`, the growth in [1] is 23.2%; in experiment [2], 39.8%; in experiment [3] it was 30.5%; in [4] it was 13.5%; in experiment [5], 5.83% (active); in experiment [6] it was 48.6%. The growth in experiment [7] is -9.78% (active); in experiment [8], 5.93% (active); in experiment [9], 24%; in experiment [10], 1.12% (active); in [11], 26.4%; in [12], 50%. Further, the growth in experiment [13] is 7.39% (active); in [14] it was -0.859% (active); in [15], 21%; in [16] it was 21.8%; in [17] it was -4.72% (active); in experiment [18] it was 59.6%. The growth in [19] was 8.83% (active).
Take `O=C(Nc1ccc(C(F)(F)F)cc1)Nc1ccc2oc(=O)ccc2c1`: the growth was 3.56% (active) in experiment [1]; 26.6% in [2]; 41.1% in experiment [3]; 50.1% in experiment [4]; 15.9% in experiment [5]; -5.11% (active) in [6]. Besides, the growth was -10.4% (active) in [7]; 14.1% in experiment [8]; 53.8% in [9]; -26.4% (active) in experiment [10]; 27.9% in experiment [11]; -1.86% (active) in [12]. Moreover, the growth in experiment [13] is 14.6%; in experiment [14] it was 56.5%; in experiment [15], 50.9%; in experiment [16], -7.66% (active); in [17], 32.2%; in experiment [18], 0.986% (active). The growth in experiment [19] was 16.3%.
As for `O=C1Nc2ccc([N+](=O)[O-])cc2C1=Nc1ccccc1`, the growth was 106% in experiment [1]; 102% in experiment [2]; 96.1% in experiment [3]; 114% in experiment [4]; 109% in experiment [5]; 118% in [6]. For the same compound, the growth in [7] was 110%; in experiment [8] it was 130%; in [9], 102%; in experiment [10], 108%; in [11] it was 114%; in [12], 100%. In addition, the growth in experiment [13] is 95.3%; in [14] it was 143%; in experiment [15], 98.9%; in [16], 90.7%; in experiment [17], 91.8%; in experiment [18], 134%. Besides, the growth in experiment [19] is 104%.
In the case of `CC(=O)N1CCN(Cc2ccc3c(NNC(=O)c4cnccn4)nc4cc(F)ccc4n23)CC1`, the growth is 34.3% in [1]; 8.73% (active) in experiment [2]; 32.7% in experiment [3]; 15.4% in experiment [4]; 9.64% (active) in experiment [5]; 56.1% in experiment [6]. Further, the growth in experiment [7] is 57.2%; in experiment [8], 25.4%; in experiment [9], 0.0554% (active); in experiment [10] it was 9.92% (active); in [11] it was 39.4%; in experiment [12] it was 30.4%. In addition, the growth was 36.5% in experiment [13]; 54.2% in experiment [14]; 28.7% in [15]; 10.7% in experiment [16]; 6.02% (active) in experiment [17]; 13.3% in [18]. Further, the growth in experiment [19] is -31.4% (active).
As for `O=C1N/C(=N\c2nccs2)S/C1=C\C=C/c1ccccc1`, the growth was 55.8% in experiment [1]; 81.5% in experiment [2]; 30.4% in experiment [3]; 43% in [4]; 26.4% in [5]; 64% in [6]. Moreover, the growth was 19.8% in experiment [7]; -81.1% (active) in experiment [8]; 31% in experiment [9]; 33.2% in experiment [10]; 49.1% in [11]; 42.6% in [12]. Also, the growth in experiment [13] was 51.6%; in experiment [14] it was 88.6%; in experiment [15], 39.2%; in experiment [16] it was 21.9%; in experiment [17], 13%; in [18], 8.23% (active). Also, the growth in experiment [19] is -21% (active).
On to `CN1CCN(c2ccc3c(c2)nc(NNC(=O)c2cnccn2)c2cccn23)CC1`, for which the growth in experiment [1] was 1.16% (active); in [2], -7.98% (active); in experiment [3], 27.7%; in experiment [4], -24.4% (active); in experiment [5], 2.41% (active); in [6], -29.3% (active). Besides, the growth in [7] is -16.7% (active); in experiment [8], 0.0581% (active); in [9], -95.5% (active); in experiment [10] it was -64% (active); in experiment [11], -9.7% (active); in experiment [12] it was -24.5% (active). The growth was -35.1% (active) in [13]; -65.1% (active) in experiment [14]; 10.6% in experiment [15]; -81.3% (active) in experiment [16]; -41.3% (active) in experiment [17]; -48.6% (active) in experiment [18]. The growth in experiment [19] is -78.1% (active).
